Inconclusive results are not listed. Values without a mark were called inactive. Calls follow the shape of the dose curve; as a rule, active = well fitted cell-killing curve with a large enough effect in the repeat runs; inconclusive = weak or mixed curves, or effect the other way; inactive = flat fitted curve, though single readings scatter.
Test: qHTS RealTime-Glo MT Cell Viability Assay in HepG2 cells - 40 hour (AID 1224870); also: nearly all actives have a fitted effect of over 50% in size
Conditions: RealTime-Glo luminescence; series mostly up to 76.8 µM; activity change, negative = cytotoxic: at the top concentration
From the text: National Center for Advancing Translational Sciences [NCATS]
NIH Chemical Genomics Center [NCGC]
U.S. Environmental Protection Agency [EPA]
National Institutes of Environmental Health Sciences [NIEHS]
National Toxicology Program [NTP]
U.S. Food and Drug Administration [FDA]
Measure of cell viability is critical in the cell-base assay. Analysis of cell viability is necessary for the characterization of cell responses to cytotoxic drugs and environmental stress. A RealTime-Glo MT Cell Viability Assay to monitor cell viability in real time of continues cell culture during 40 hours of compound treatment was used to screen Tox21 10K library compounds in HepG2 cells. The RealTime-Glo MT Cell Viability Assay is a nonlytic, homogeneous, bioluminescent method to measure cell viability in real time using a simple, plate-based method. The assay involves adding NanoLuc luciferase and a cell-permeant prosubstrate to cells in culture. Viable cells reduce the proprietary prosubstrate to generate a substrate for NanoLuc luciferase. This substrate diffuses from cells into the surrounding culture medium, where it is rapidly used by the NanoLuc Enzyme to produce a luminescent signal. The signal correlates with the number of viable cells, making the assay well suited for cytotoxicity studies.
Tox21 Assay Protocol Summary:
The mixture of HepG2 cell suspension and reagents were dispensed at 600cells/6 ul/well in 1536-well tissue culture treated black solid bottom plates using a Multidrop dispenser. After the assay plates were incubated at a 37 C/5% CO2 incubator for 5 hours, 23 nL of compounds dissolved in DMSO, positive and negative controls was transferred to the assay plate by a pintool work station. The plates were incubated at 37 C for 40 hours. The luminescence intensity were measured at 0h, 8h, 16h, 24h, 32h and 40h time points using ViewLux plate reader during compound treatment.
% is scaled to controls: 0 for no effect and ±100 for the full control effect.

SMILES | activity change, negative = cytotoxic
OCCSCSCCO | 0.587%
CCCCc1c(C)nc(NCC)[nH]c1=O | 0.583%
CNC(=O)Oc1c(C(C)(C)C)cc(C)cc1C(C)(C)C | 0.182%
COC(=O)C(C)Oc1ccc(Oc2ccc(Cl)cc2Cl)cc1 (stereo not given) | 0.673%
O=P(O)(Oc1ccccc1)Oc1ccccc1 | 2.81%
O=C(CCCN1CCC(n2c(=O)[nH]c3ccccc32)CC1)c1ccc(F)cc1 | -4.59% [at 35.3 µM]
CC(CCc1ccccc1)NC(C)C(O)c1ccc(O)cc1 (stereo not given) | -4.47% [at 35.3 µM]
BrCCCCCCBr | 0.0258%
O=[N+]([O-])c1cccc(O)c1 | -1.3%
COC(=O)c1ccccc1S(=O)(=O)NC(=O)Nc1nc(C)cc(C)n1 | -3.57%
COc1cccc(C(=O)NN(C(=O)c2cc(C)cc(C)c2)C(C)(C)C)c1C | -24%
C=C(C)CN(CC)c1c([N+](=O)[O-])cc(C(F)(F)F)cc1[N+](=O)[O-] | 0.071%
CN1C[C@@H](NS(=O)(=O)N(C)C)C[C@@H]2c3cccc4c3c(cn4C)C[C@H]21 | -0.821% [at 35.3 µM]
Clc1ccccc1N1CCNCC1 | 1.68% [at 35.3 µM]
Nc1n[nH]c(N)n1 | 0.734%
CCOC(=O)CP(=O)(OCC)OCC | 1.34%
Fc1cc(Br)ccc1CBr | 2.19% [at 35.3 µM]
OC(Cn1cncn1)(c1ccc(F)cc1)c1ccccc1F (stereo not given) | -10.7%
COc1cc(C[C@@H](C)N)c(OC)cc1C | 0.0441%
N#Cc1ccncc1 | 1.54%

SMILES | activity change, negative = cytotoxic
NC(=O)O | 4.99%
CCCCCCBr | 3.65%
C[C@@H]1CN(C2CCC(C#N)(c3ccc(F)cc3)CC2)CC[C@]1(C(=O)O)c1ccccc1 (stereo not given in full) | 1.6% [at 35.3 µM]
C=CC1CC=CCC1 (stereo not given) | 2.35%
N#CC(Cl)(Cl)Cl | 0.301%
CCN(Cc1ccc(Cl)nc1)/C(=C/[N+](=O)[O-])NC | 2.01% [at 35.3 µM]
C#CCN1C(=O)COc2cc(F)c(N3C(=O)C4=C(CCCC4)C3=O)cc21 | -0.229%
Nc1c(Br)cc([N+](=O)[O-])cc1[N+](=O)[O-] | 0.129%
CC(C)(C)C(=O)C(Oc1ccc(Cl)cc1)n1cncn1 (stereo not given) | -0.351%
CC(C(O)c1ccccc1)N(C)C/C=C/c1ccccc1 (stereo not given) | -0.687% [at 35.3 µM]
O=NN1CCCCC1 | 2.24%
Cc1nnc2n1-c1sc(CCC(=O)N3CCOCC3)cc1C(c1ccccc1Cl)=NC2 | 0.163% [at 35.3 µM]
C[N+](C)=CCl | 0.508%
N#CCBr | 0.838%
CNC(=O)Oc1ccc(N(C)C)c(C)c1 | 1.02%
CC1(C)CON(Cc2ccccc2Cl)C1=O | -5.86%
NC(=S)C(N)=S | -0.245%
CCOP(=S)(OCC)Oc1cc(-c2ccccc2)on1 | 0.53%
COP(N)(=S)Oc1ccccc1C(=O)OC(C)C (stereo not given) | -1.98%
CCC(=O)c1ccccc1 | -1.98%
